This passage reports Potency results from PubChem BioAssay (NCATS).

What all share (assay): qHTS profiling for inhibitors of Plasmodium falciparum proliferation (AID 504749); also: nearly all actives have a fitted effect of over 60% in size
Common to all, as to conditions: P. falciparum in erythrocytes, SYBR Green DNA, 72 h; series mostly up to 28.7 µM
On the technique in general: In qHTS, concentration-response curves come from the screen itself.

For one experiment, the system named is DIV30. In short, it runs like this: (§1)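 Infected RBCs, 0.3% parasitemia/2.5% Hct final; cpd 72 h, 37 C, 5% CO2; lysis buffer with saponin/triton/SYBR Green I, o/n RT dark; FI 485/535; norm. to artemisinin (0.29 uM) and DMSO.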
The test system of the next experiment is ECU. An outline of the steps: as §1
In a further experiment the test system is GB4. An outline of the steps: as §1
A further experiment deals with JCK. An outline of the steps: as §1
For another experiment, the system named is P93_24. In short, it runs like this: as §1
The subject of another experiment is P94_40. In short, it runs like this: as §1
The test system of another experiment is PC26. In short, it runs like this:
as §1

For the next experiment, the system named is PC49. In short, it runs like this: as §1
The subject of a further experiment is TAB113. An outline of the steps:
as §1

A further experiment deals with DIV17. An outline of the steps: as §1
The subject of another experiment is Dd2. An outline of the steps:
as §1

Another experiment concerns HB3. An outline of the steps:
as §1

The next experiment has as its system ICS. In short, it runs like this:
as §1

For a further experiment, the system named is N140. An outline of the steps:
as §1

Another experiment concerns PAD. In short, it runs like this:
as §1

Another experiment relates to PC15. In short, it runs like this: as §1
The next experiment deals with SC27B. An outline of the steps:
as §1

In another experiment the test system is TAB109. An outline of the steps: as §1
The next experiment deals with TAB165. An outline of the steps: as §1
For a further experiment, the system named is FAB9. An outline of the steps:
as §1

SMILES strings stand for the structures. Results filed as inconclusive are left out. The source made the active and inactive calls. Calls follow the shape of the dose curve; as a rule, active = well fitted inhibition curve with a large enough effect; inconclusive = small, poorly fitted or top-dose-only effect; inactive = flat fitted curve, though single readings scatter.
Potency is read from the fitted curve at half-maximal effect.

Take `CC(C)(C)NC(=O)[C@H]1CN(Cc2cccnc2)CCN1C[C@@H](O)C[C@@H](Cc1ccccc1)C(=O)N[C@H]1c2ccccc2C[C@H]1O`: the Potency in the experiment on DIV30 is 9530 nM (active); in the experiment with ECU, 11200 nM (active); with GB4, 5360 nM (active); in the experiment on P93_24 it was 14100 nM (active); in the experiment with P94_40 it was 11200 nM (active); in the experiment with PC26, 8490 nM (active). The Potency in the experiment on TAB113 is 11200 nM (active). The Potency result in the experiment with JCK and with PC49 was “inactive” each time.
In the case of `CCC1=C[C@@H]2CN(C1)Cc1c([nH]c3ccccc13)[C@@](C(=O)OC)(c1cc3c(cc1OC)N(C)[C@@H]1[C@@](O)(C(=O)OC)[C@H](OC(C)=O)[C@]4(CC)C=CCN5CC[C@]31[C@@H]54)C2`, the Potency is 3790 nM (active) in the experiment on DIV17; 4260 nM (active) in the experiment on DIV30; 891 nM (active) in the experiment with Dd2; 3980 nM (active) with ECU; 2130 nM (active) in the experiment on GB4; 7940 nM (active) with HB3. The Potency in the experiment on ICS is 3160 nM (active); in the experiment with JCK it was 14100 nM (active); in the experiment on N140 it was 1410 nM (active); with P93_24 it was 2240 nM (active); with P94_40, 1580 nM (active); with PAD, 2240 nM (active). The Potency with PC15 was 7080 nM (active); with PC26, 3380 nM (active); in the experiment on SC27B it was 2240 nM (active); in the experiment on TAB109, 2240 nM (active); in the experiment on TAB113 it was 1580 nM (active); in the experiment with TAB165, 2510 nM (active).
For the compound `COC(=O)C1=C(C)NC(C)=C(C(=O)OCCN2CCN(C(c3ccccc3)c3ccccc3)CC2)C1c1cccc([N+](=O)[O-])c1` (stereo unspecified), the Potency in the experiment with DIV17 was 1690 nM (active); in the experiment on DIV30 it was 1690 nM (active); with Dd2, 1580 nM (active); with ECU, 2510 nM (active); with FAB9 it was 7080 nM (active); with GB4, 2690 nM (active). For the same compound, the Potency in the experiment with HB3 was 3160 nM (active); in the experiment on ICS it was 1000 nM (active); in the experiment with JCK, 12600 nM (active); with N140, 1580 nM (active); in the experiment on P93_24 it was 2820 nM (active); in the experiment with P94_40, 2000 nM (active). The Potency in the experiment on PAD was 3160 nM (active); with PC15, 10000 nM (active); in the experiment on PC26 it was 1900 nM (active); in the experiment on PC49, 5010 nM (active); with SC27B it was 2240 nM (active); in the experiment on TAB109, 3550 nM (active). The Potency was 2000 nM (active) in the experiment with TAB113 and 2240 nM (active) with TAB165.
Regarding `CC[C@H]1CN2CCc3cc(OC)c(OC)cc3[C@H]2C[C@@H]1C[C@@H]1NCCc2cc(OC)c(OC)cc21`, the Potency is 338 nM (active) with DIV17; 478 nM (active) with DIV30; 178 nM (active) in the experiment on Dd2; 316 nM (active) in the experiment with ECU; 141 nM (active) in the experiment with FAB9; 269 nM (active) with GB4. The Potency in the experiment with HB3 is 316 nM (active); in the experiment with ICS, 178 nM (active); with JCK, 141 nM (active); with N140, 316 nM (active); with P93_24, 282 nM (active); with P94_40, 251 nM (active). Moreover, the Potency was 355 nM (active) in the experiment with PAD; 282 nM (active) in the experiment on PC15; 601 nM (active) in the experiment on PC26; 141 nM (active) in the experiment with PC49; 398 nM (active) with SC27B; 251 nM (active) with TAB109. The Potency in the experiment with TAB113 and in the experiment with TAB165 was 316 nM (active) throughout.
In the case of `CC1(C)O[C@@H]2C[C@@H]3[C@H]4C[C@@H](F)C5=CC(=O)C=C[C@]5(C)[C@@]4(F)[C@@H](O)C[C@]3(C)[C@]2(C(=O)CO)O1`, the Potency in the experiment on DIV30 is 10700 nM (active). For the same compound, the Potency entry in the experiment with Dd2, in the experiment on ECU, in the experiment with FAB9, with HB3, in the experiment on JCK and with N140 was “inactive” each time. For the same compound, the Potency result in the experiment with P93_24, with P94_40, in the experiment with PAD, in the experiment with PC15, in the experiment on PC49 and in the experiment on SC27B was “inactive” in each case. In addition, the Potency entry with TAB109, with TAB113 and with TAB165 was “inactive” in each case.
On to `O=C(O)CO.[NH2-].[NH2-].[Pt+2]`, for which the Potency result with DIV30, with Dd2, in the experiment with ECU, with FAB9, in the experiment with GB4 and with HB3 was “inactive” in each case. Besides, the Potency result in the experiment with JCK, in the experiment with N140, with P93_24, in the experiment on P94_40, in the experiment on PAD and with PC15 was “inactive” each time. Further, the Potency result in the experiment with PC26, in the experiment with PC49, with SC27B, with TAB109, in the experiment with TAB113 and in the experiment on TAB165 was “inactive” in each case.
With `Nc1ccc(S(=O)(=O)Nc2ncccn2)cc1`, the Potency entry in the experiment with DIV17, in the experiment on DIV30, in the experiment with Dd2, in the experiment on ECU, in the experiment with FAB9 and in the experiment with GB4 was “inactive” in each case. Besides, the Potency result in the experiment with HB3, in the experiment on ICS, in the experiment on JCK, with N140, in the experiment with P93_24 and with P94_40 was “inactive” each time. Further, the Potency entry with PAD, in the experiment with PC15, in the experiment with PC26, with PC49, in the experiment with SC27B and in the experiment on TAB109 was “inactive” in each case. The Potency entry with TAB113 and in the experiment with TAB165 was “inactive” each time.
`COC(=O)C[C@](O)(CCCC(C)(C)O)C(=O)O[C@@H]1C(OC)=C[C@]23CCCN2CCc2cc4c(cc2[C@H]13)OCO4`: the Potency was 23.9 nM (active) in the experiment on DIV17; 33.8 nM (active) in the experiment on DIV30; 12.6 nM (active) with Dd2; 17.8 nM (active) in the experiment on ECU; 56.2 nM (active) with FAB9; 30.1 nM (active) in the experiment with GB4. The Potency in the experiment with HB3 was 28.2 nM (active); in the experiment with ICS it was 15.8 nM (active); with JCK it was 6.3 nM (active); in the experiment on N140, 20 nM (active); with P93_24, 28.2 nM (active); in the experiment with P94_40 it was 15.8 nM (active). Also, the Potency in the experiment with PAD is 15.8 nM (active); in the experiment with PC15, 31.6 nM (active); in the experiment with PC26 it was 19 nM (active); with PC49, 0.6 nM (active); in the experiment on SC27B, 28.2 nM (active); in the experiment on TAB109 it was 25.1 nM (active). Further, the Potency in the experiment on TAB113 is 15.8 nM (active); with TAB165, 100 nM (active).
